40 compounds from PubChem BioAssay (EPA / NIEHS) can be followed below.

The source made the active and inactive calls. The calls were made as follows: active = hit-call score of the fitted dose curve at least 0.9, where 1 is the maximum; inactive = score below 0.9.

A short description of this assay: ATG_PXRE_CIS: Attagene CIS-FACTORIAL HepG2 Assay for human Pregnane X Receptor Element (PXRE) (AID 2282957). The settings on record: HepG2 Attagene CIS-FACTORIAL PXRE reporter, mRNA; actives raise or lower the signal. On the procedure: ATG_CIS is a cell-based, multiplexed-readout assay that uses HepG2, a human liver cell line, with measurements taken at 24 hours after chemical dosing in a 24-well plate.ATG_PXRE_CIS is one of 52 assay component(s) measured or calculated from the ATG_CIS assay. It is designed to make measurements of mRNA induction, a form of inducible reporter, as detected with fluorescence intensity signals by Reverse transcription polymerase chain reaction (RT-PCR) and Capillary electrophoresis technology.Data from the assay component ATG_PXRE_CIS was analyzed into 1 assay endpoint. This assay endpoint, ATG_PXRE_CIS, was analyzed with bidirectional fitting relative to DMSO as the negative control and baseline of activity. Using a type of inducible reporter, measures of mRNA for gain or loss-of-signal activity can be used to understand the reporter gene at the transcription factor-level as they relate to the gene NR1I2. Furthermore, this assay endpoint can be referred to as a primary readout, because this assay has produced multiple assay endpoints where this one serves a reporter gene function. To generalize the intended target to other relatable targets, this assay endpoint is annotated to the nuclear receptor intended target family, where the subfamily is non-steroidal.
Human liver HepG2 cells are transiently transfected with multiple reporter transcription units (MRTUs) in 6-well plates using FuGene 6 reagent (Roche; 3 ml FuGene/1 mg DNA). The MRTU constructs are regulated by a cis-regulating element (promoter). […] A major difference between the CIS and TRANS system is that in CIS activities of endogenous TFs are measured, whereas the TRANS assay evaluates changes in activities of exogenous, chimeric NR-Gal4 proteins. […] At the end of 24 hour incubation, total RNA was isolated using TriZol reagent (Invitrogen). The isolated RNA is then reverse-transcribed using oligo(dT) primer and Mo-MLV reverse transcriptase (Invitrogen) with DNAse I (Ambion) treatment for 30 min. The one-tenth of the produced cDNA was amplified by PCR using Taq DNA polymerase (Invitrogen) and two reporter sequence-specific primers. The PCR products were fluorescently labeled by primer extension with 6-arboxyfluorescein (6-FAM) 5'-labeled reporter sequence-specific primer (2 min at 95 C, 20 s at 68 C and 10 min at 72 C) and these products were digested with 5U of HpaI (New England Biolabs) for 2h at 37 C. The fragments were purified using Qiaquick PCR columns (Qiagen), analyzed on an ABI 3130xL genetic analyzer (Applied Biosystems) with peak positions identified by using a set of X-rhodamine (ROX)-labeled MapMarker1000 molecular weight standards (BioVentures). The raw capillary electrophoresis data was processed using Attagraph software (Attagene).
Usually AC50 stands for the concentration at which the activity in the assay is half-maximal. For the compound `COc1cc(/C=C/C(=O)CC(=O)/C=C/c2ccc(O)c(OC)c2)ccc1O`, the AC50 is 60.4 µM (active).
Consider `NCC1(Cc2noc(=O)[nH]2)CCCCC1`, for which the result was inactive.
Consider `CN1CCN(Cc2cc(-c3ccc4[nH]c(=O)oc4c3)co2)[C@@H](c2ccc(F)cc2)C1`, for which the concentration at half-maximal activity (AC50) is 8.51 µM (active).
For the compound `Cc1ccc(C)c(O)c1C`, the compound was classed as inactive.
The same measure, in the same setting: the entry for `CN1CCCC1=O` is “inactive”; for `CCCCCCCCCCO` it is “inactive”.
For the compound `O=c1[nH]cc(F)c(=O)[nH]1`, the outcome was inactive.
The same measure, in the same setting: then `COc1cc(C=O)ccc1O`, with “inactive”; and `C1CCC(SSC2CCCCC2)CC1`, with “inactive”.
For the compound `O=[N+]([O-])C(CO)(CO)CO`, the AC50 was 48.1 µM (active).
In the case of `CCCCCCCCCCCC(=O)OC`, the outcome was inactive.
On to `Cc1cccc([N+](=O)[O-])c1C`, for which the AC50 was 27.1 µM (active).
With `c1cc(-c2ccncc2)ccn1`, the compound was classed as inactive.
Turning to `CCCCCCOCCO`, the compound was classed as inactive.
On to `OC[C@@H](O)[C@@H](O)[C@H](O)[C@H](O)CO`, for which the result was inactive.
Regarding `O=C(OCCCCCOC(=O)c1ccccc1)c1ccccc1`, the call was inactive.
`O=C(O)Cc1ccccc1Nc1c(Cl)cccc1Cl`: the AC50 was 25.8 µM (active).
With `COc1cc(S(=O)(=O)O)c(C)cc1N=Nc1c(O)ccc2cc(S(=O)(=O)O)ccc12`, the call was inactive.
In the case of `NS(=O)(=O)c1cc2c(cc1Cl)NCNS2(=O)=O`, the call was inactive.
Consider `Cc1cccc(C)c1O`, for which the outcome was inactive.
As to `CCCCOC(=O)CCCCCCCCC(=O)OCCCC`, the call was inactive.
On to `CCCCN(CCCC)CCCC`, for which the half-maximal activity concentration (AC50) was 26.5 µM (active).
On to `Cc1cccc(Nc2cc(Cl)nc(SCC(=O)O)n2)c1C`, for which the AC50 is 29.8 µM (active).
As for `C=CCc1ccc(O)c(OC)c1`, the compound was classed as inactive.
With `Nc1nc(N)c2nc(CNc3ccc(C(=O)N[C@@H](CCC(=O)O)C(=O)O)cc3)cnc2n1`, the compound was called inactive.
Take `COc1ccc(C)cc1N`: the outcome was inactive.
As to `CCNc1cccc(C)c1`, the compound was classed as inactive.
`Cc1oc(-c2ccccc2)nc1CCOc1cccc2c1ccn2CCC(=O)O`: the result was inactive.
As to `COc1cccc2c1C(=O)c1c(O)c3c(c(O)c1C2=O)C[C@@](O)(C(=O)CO)C[C@@H]3O[C@H]1C[C@H](N)[C@H](O)[C@H](C)O1`, the compound was called inactive.
Consider `CCCCCCCCCCCCCCCC`, for which the AC50 was 26.1 µM (active).
Regarding `CNC(=O)[C@H]1O[C@@H](n2cnc3c(NCc4cc(Cl)ccc4OCc4cc(C)no4)ncnc32)[C@H](O)[C@@H]1N`, the compound was called inactive.
Still for that read-out and setting: the entry for `CC(=O)OCCOCCOCCOC(C)=O` is “inactive”.
Consider `Cc1c(C(=O)O)c(O)cc2c1C(=O)c1c(O)c([C@@H]3O[C@H](CO)[C@@H](O)[C@H](O)[C@H]3O)c(O)c(O)c1C2=O`, for which the AC50 is 53.9 µM (active).
As for `Cc1ccc(Cl)cc1`, the result was inactive.
With `CCCc1cc(=O)[nH]c(=S)[nH]1`, the half-maximal activity concentration (AC50) was 65.4 µM (active).
As to `CCCCCCCCCCC`, the outcome was inactive.
With `O=C(O)CCCCC(=O)O`, the half-maximal activity concentration (AC50) was 55 µM (active).
Regarding `COc1cc(-c2nc(NC(=O)c3cc4cc(C)cc(C)c4n3CC(=O)O)sc2CCC2CCCCC2)c(OC)cc1Cl`, the outcome was inactive.
As to `Nc1ccc(S(=O)(=O)c2ccc(N)cc2)cc1`, the call was inactive.
Take `CC(C)c1ccc(C(=O)N=C(N)N)cc1S(C)(=O)=O`: the AC50 is 31.7 µM (active).
